NSD2 inh: NSD2 (human) methyltransferase inhibition; O96028; NSD2-SET H3K36me1 DELFIA fluorescence, biochemical; inhibition, % at 12.5 µM; 44,000 tested, 0.07% active; AID 624260; in the data active = inhibition above about 54%, passing the limit was not always enough;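 also: inhibitors reduce the monomethyl H3K36 fluorescence signal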
The depositor's hits bear a star. This excerpt belongs to a sample that is enriched for hits.

SMILES	NSD2 inh
[N-]=[N+]=Nc1ccccc1C[C@@]1(C(=O)NCC(O)CO)N=C(c2ccc(OCCCO)cc2)O[C@@H]1c1ccccc1 (some centres not stated)	-2.8
COCCOC(=O)N1C(=O)[C@@]2(c3cc(C#Cc4ccc(OC)cc4)ccc31)[C@H](C(=O)NC[C@H](O)c1ccccc1)[C@H]1C(=O)O[C@H](c3ccccc3)[C@H](c3ccccc3)N1[C@@H]2c1ccc(O)cc1	-8.9
O=c1c(O[C@@H]2O[C@H](CO)[C@@H](O)[C@H](O)[C@H]2O)c(-c2ccc(O)cc2)oc2cc(O)cc(O)c12	-7.7
CO[C@H]1O[C@H](CO)[C@@H](OC(=O)Nc2ccccc2)[C@H](OC(=O)Nc2ccccc2-c2ccccc2)[C@@H]1OC(=O)Nc1ccccc1-c1ccccc1	-7.3
COc1ccc(NC(=O)Nc2ccc3c(c2)C(=O)N([C@@H](C)CO)C[C@@H](C)[C@H](CN(C)S(=O)(=O)c2ccc(C)cc2)OCCCC[C@@H](C)O3)cc1	-1.1
O=C(O)c1c(O)cc(OC2OC(CO)C(O)C(O)C2O)cc1/C=C/c1ccccc1 (configuration not stated)	75.7*
C[C@@H]1CN([C@H](C)CO)S(=O)(=O)c2ccc(C3=CCCCC3)cc2O[C@@H]1CN(C)C(=O)Nc1ccc2c(c1)OCO2	-0.4
O=C(NO)c1ccc(C(=O)N/N=C/c2cccc(O)c2O)cc1	3.2
Cc1ccc(-c2ccc3c(c2)O[C@@H](CN(C)CC2CC2)[C@@H](C)CN([C@@H](C)CO)S3(=O)=O)cc1	2.2
O=C(NO)c1ccc(C(=O)N/N=C/c2ccc(O)c(O)c2O)cc1	60.5*
O=C(O)CCCC[C@@H]1SC[C@@H]2NC(=O)N[C@@H]21	104.9*
Cc1noc(C)c1NC(=O)Nc1cccc2c1O[C@@H](CN(C)S(=O)(=O)c1cccs1)[C@@H](C)CN([C@@H](C)CO)C2=O	33.3
C[C@@H]1CN([C@@H](C)CO)C(=O)c2cc(-c3cccc(F)c3)cnc2O[C@@H]1CN(C)Cc1ccccn1	6.3
C=CCn1c(Sc2ncnc3c2cnn3-c2ccccc2)nnc1-c1ccncc1	-1.6
CC(CC[C@]1(C)C2CCC=C(CO)[C@]2(C)CC[C@H]1C)CC(=O)O (some centres not stated)	-0.6
O=C(NO)c1ccc(C(=O)N/N=C/c2ccc3ccccc3c2)cc1	61.8*
COc1cc([C@H]2OC[C@H]3[C@@H]2CO[C@H]3c2ccc(OC)c(OC)c2)ccc1O	-0.8
O=C1CC(c2ccc(O)cc2)Oc2cc(O[C@@H]3O[C@H](CO)[C@@H](O)[C@H](O)[C@H]3O)cc(O)c21 (some centres not stated)	-1.8
CC(C)CC1NC(=O)C(C)NC1=O (configuration not stated)	1.1
COc1ccc(S(=O)(=O)Nc2ccc3c(c2)C(=O)N([C@H](C)CO)C[C@@H](C)[C@H](CN(C)C(=O)Cc2ccccc2)OCCCC[C@@H](C)O3)cc1	-5.3
O=C(/C=C/c1ccc(O)cc1)O[C@@H]1CC(O)(C(=O)O)C[C@@H](OC(=O)/C=C/c2ccc(O)cc2)C1O (some centres not stated)	63.0*
CC(C)(C)NC(=O)C(OC(=O)c1ccccc1)c1cccs1 (configuration not stated)	5.3
Cc1noc(C)c1S(=O)(=O)Nc1ccc2c(c1)C(=O)N([C@H](C)CO)C[C@@H](C)[C@@H](CN(C)Cc1ccc(C(=O)Nc3ccccc3N)cc1)O2	-2.4
COCC1=C2[C@@H](c3ccccc3)OB(O)C[C@@H]2[C@@H]2C(=O)N(Cc3ccccc3)C(=O)[C@@H]2C1	0.2
O=C(CCc1ccc(O)cc1)c1ccc(O[C@@H]2O[C@H](CO)[C@H](O)[C@H](O)[C@H]2O)cc1O	14.6
CC1OC(O[C@H]2[C@@H](O)C[C@@]3(C)C([C@H](O)C[C@]4(C)C3CC=C3[C@@H]5CC(C)(C)CC[C@]5(C(=O)OC5OC(C)C(OC6OCC(OC7OCC(O)C(OC8OCC(O)C(O)C8O)C7O)C(O)C6O)C(O)C5O)CC[C@]34C)[C@]2(C)CO)C(O)C(OC2OC(CO)C(O)C(O)C2O)C1O (some centres not stated)	-3.7

Compound activity as filed in PubChem.
